Experimental data from PubChem BioAssay AID1159580 (chemical genetic matrix, 2015).
“And” between values parts separate entries of the source, which are not always exact repeats. Equal values may be shown once. The campaign covered roughly 5,500 compounds. About 2,000 (36%) were called active. Inconclusive results (about 18%) are left out. Rule as the data show it: active = normalized growth mostly below about 0.91 (no sharp cut-off); inconclusive = no clear call, values can overlap the other calls; inactive = mostly above about 0.92. The list shows a part of the results.

Test: chemical genetic growth profiling, strain panel (AID 1159580);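 also: tested at 20 µM; growth read once vehicle control cultures reached saturation at 30 °C; 1 = growth at the plate median or of vehicle wells; lower values mean less growth of the strain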
Conditions: S. cerevisiae deletion strains, growth OD

Measured: normalized growth

Cc1oncc1C(=O)Nc1ccc(C(F)(F)F)cc1
active: locus YBR009C, strain hhf1, stronger effect = lower value 0.901 | locus YBR231C, strain swc5, stronger effect = lower value 0.88 | locus YDR159W, strain sac3, stronger effect = lower value 0.754 | locus YDR297W, strain sur2, stronger effect = lower value 0.91 | locus YER155C, strain BEM2 (second series), stronger effect = lower value 0.733 | locus YGL240W, strain doc1, stronger effect = lower value 0.785 | locus YJL129C, strain trk1, stronger effect = lower value 0.869 | locus YLR027C, strain aat2, stronger effect = lower value 0.919 | locus YMR205C, strain PFK2, stronger effect = lower value 0.794 | locus YNL071W, strain lat1, stronger effect = lower value 0.858
inactive: locus YAL013W, strain DEP1, stronger effect = lower value 1.03 and 0.94 | locus YAL021C, strain ccr4, stronger effect = lower value 1.05 | locus YAL026C, strain drs2, stronger effect = lower value 0.97 | locus YAL030W, strain snc1, stronger effect = lower value 0.979 | locus YAL040C, strain CLN3, stronger effect = lower value 0.918 | locus YBL061C, strain skt5, stronger effect = lower value 1.01 | locus YBR021W, strain FUR4, stronger effect = lower value 1.02 | locus YBR023C, strain chs3, stronger effect = lower value 0.979 | locus YBR171W, strain sec66, stronger effect = lower value 1.02 | locus YBR229C, strain ROT2, stronger effect = lower value 1.01 | locus YBR279W, strain paf1, stronger effect = lower value 1 | locus YCL011C, strain gbp2, stronger effect = lower value 0.919 | locus YCL016C, strain dcc1, stronger effect = lower value 0.981 | locus YCL029C, strain bik1, stronger effect = lower value 0.996 | locus YCL061C, strain MRC1 (second series), stronger effect = lower value 0.983 | locus YCL061C, strain MRC1, stronger effect = lower value 0.95 | locus YCL069W, strain vba3, stronger effect = lower value 0.982 | locus YCR088W, strain abp1, stronger effect = lower value 0.978 | locus YDL005C, strain med2, stronger effect = lower value 1.02 | locus YDL035C, strain GPR1, stronger effect = lower value 1.04 | locus YDL040C, strain nat1, stronger effect = lower value 0.99 | locus YDL074C, strain BRE1, stronger effect = lower value 1.01 | locus YDL101C, strain DUN1, stronger effect = lower value 1.02 | locus YDL134C, strain PPH21, stronger effect = lower value 1.04 | locus YDL185W, strain tfp1, stronger effect = lower value 0.993 | locus YDL192W, strain arf1, stronger effect = lower value 0.989 | locus YDR001C, strain nth1, stronger effect = lower value 0.986 | locus YDR069C, strain doa4, stronger effect = lower value 0.977 | locus YDR101C, strain arx1, stronger effect = lower value 0.991 | locus YDR137W, strain rgp1, stronger effect = lower value 1.03 | locus YDR150W, strain NUM1, stronger effect = lower value 1.01 | locus YDR162C, strain NBP2, stronger effect = lower value 1.03 | locus YDR195W, strain ref2 1.07 | locus YDR318W, strain mcm21, stronger effect = lower value 0.993 | locus YDR334W, strain swr1, stronger effect = lower value 0.991 | locus YDR335W, strain msn5, stronger effect = lower value 0.994 | locus YDR363W, strain ESC2, stronger effect = lower value 0.966 | locus YDR388W, stronger effect = lower value 1 | locus YDR392W, strain spt3, stronger effect = lower value 0.761 | locus YDR502C, strain sam2, stronger effect = lower value 0.996 | locus YEL003W, strain gim4, stronger effect = lower value 0.971 | locus YEL037C, strain rad23, stronger effect = lower value 1.01 | locus YEL061C, strain CIN8 (second series), stronger effect = lower value 0.998 | locus YEL061C, strain CIN8, stronger effect = lower value 1.01 | locus YER002W, strain NOP16, stronger effect = lower value 1.01 | locus YER015W, strain faa2, stronger effect = lower value 0.998 | locus YER016W, strain bim1, stronger effect = lower value 1.02 | locus YER110C, stronger effect = lower value 0.99 | locus YER111C, strain swi4, stronger effect = lower value 1.02 | locus YER155C, strain BEM2, stronger effect = lower value 1.03 | locus YER167W, strain BCK2, stronger effect = lower value 1.02 | locus YFR010W, strain ubp6, stronger effect = lower value 1.01 | locus YGL078C, strain dbp3, stronger effect = lower value 0.991 | locus YGL086W, strain mad1, stronger effect = lower value 0.989 | locus YGL167C, strain pmr1, stronger effect = lower value 1.01 | locus YGL173C, strain kem1, stronger effect = lower value 0.976 | locus YGL227W, strain vid30, stronger effect = lower value 0.97 | locus YGL248W, strain PDE1, stronger effect = lower value 1.02 | locus YGL253W, strain hxk2, stronger effect = lower value 0.997 | locus YGR078C, strain PAC10, stronger effect = lower value 1.02 | locus YGR135W, strain pre9, stronger effect = lower value 1 | locus YGR252W, strain gcn5, stronger effect = lower value 0.988 | locus YHR013C, strain ard1, stronger effect = lower value 1.13 | locus YHR027C, strain rpn1, stronger effect = lower value 0.992 | locus YHR030C, strain SLT2, stronger effect = lower value 1.02 | locus YHR079C, strain IRE1 (second series), stronger effect = lower value 0.98 | locus YHR094C, strain hxt1, stronger effect = lower value 0.99 | locus YHR129C, strain ARP1, stronger effect = lower value 1.01 | locus YHR142W, strain chs7, stronger effect = lower value 0.928 | locus YHR200W, strain rpn10, stronger effect = lower value 0.991 | locus YIL066C, strain RNR3, stronger effect = lower value 1.04 | locus YIL073C, strain SPO22, stronger effect = lower value 1 | locus YIL125W, strain kgd1, stronger effect = lower value 0.99 | locus YIR030C, strain dcg1, stronger effect = lower value 0.985 | locus YJL092W, strain hpr5, stronger effect = lower value 0.983 | locus YJL095W, strain BCK1 (second series), stronger effect = lower value 0.947 | locus YJL095W, strain BCK1, stronger effect = lower value 0.999 | locus YJL115W, strain asf1, stronger effect = lower value 1.01 | locus YJL134W, strain LCB3, stronger effect = lower value 1.02 | locus YJL154C, strain vps35, stronger effect = lower value 0.994 | locus YJL164C, strain tpk1, stronger effect = lower value 0.952 | locus YJL166W, strain qcr8, stronger effect = lower value 0.932 | locus YJL168C, strain set2, stronger effect = lower value 0.993 | locus YJL187C, strain SWE1 (second series), stronger effect = lower value 1.01 | locus YJR043C, strain POL32, stronger effect = lower value 1.05 | locus YKL009W, strain mrt4, stronger effect = lower value 0.997 | locus YKL068W, stronger effect = lower value 0.998 | locus YKL085W, strain MDH1 (second series), stronger effect = lower value 0.999 | locus YKL085W, strain MDH1, stronger effect = lower value 0.999 | locus YKL160W, strain elf1, stronger effect = lower value 0.96 | locus YKR001C, strain vps1, stronger effect = lower value 0.997 | locus YKR026C, strain gcn3, stronger effect = lower value 0.98 | locus YKR091W, strain srl3, stronger effect = lower value 0.995 | locus YLL001W, strain dnm1, stronger effect = lower value 0.954 | locus YLL026W, stronger effect = lower value 0.966 | locus YLL041C, strain sdh2, stronger effect = lower value 0.958 | locus YLR039C, strain RIC1, stronger effect = lower value 0.984 | locus YLR058C, strain SHM2, stronger effect = lower value 1.02 | locus YLR102C, strain apc9, stronger effect = lower value 0.983 | locus YLR221C, strain rsa3, stronger effect = lower value 0.962 | locus YLR258W, strain gsy2, stronger effect = lower value 0.947 | locus YLR262C, strain YPT6 (second series), stronger effect = lower value 1.03 | locus YLR262C, strain YPT6, stronger effect = lower value 1.01 | locus YLR268W, strain sec22, stronger effect = lower value 0.992 | locus YLR320W, strain mms22, stronger effect = lower value 0.889 | locus YLR330W, strain CHS5, stronger effect = lower value 1.02 | locus YLR342W, strain FKS1 (second series), stronger effect = lower value 1.04 | locus YLR342W, strain FKS1, stronger effect = lower value 0.952 | locus YLR357W, strain rsc2, stronger effect = lower value 0.947 | locus YLR370C, strain arc18, stronger effect = lower value 1.01 | locus YLR371W, strain rom2, stronger effect = lower value 0.982 | locus YLR384C, strain iki3, stronger effect = lower value 1 | locus YLR418C, strain cdc73, stronger effect = lower value 0.981 | locus YML016C, strain PPZ1, stronger effect = lower value 1.03 | locus YML032C, strain rad52, stronger effect = lower value 0.989 | locus YML120C, strain ndi1, stronger effect = lower value 0.979 | locus YML124C, strain tub3, stronger effect = lower value 0.988 | locus YMR058W, strain fet3, stronger effect = lower value 0.937 | locus YMR078C, strain ctf18, stronger effect = lower value 1 | locus YMR125W, strain sto1, stronger effect = lower value 0.984 | locus YMR129W, stronger effect = lower value 0.978 | locus YMR223W, strain ubp8, stronger effect = lower value 0.998 | locus YMR231W, strain pep5, stronger effect = lower value 1.01 | locus YMR263W, strain SAP30, stronger effect = lower value 1.02 | locus YMR307W, strain GAS1, stronger effect = lower value 1.16 and 0.976 | locus YNL067W, strain RPL9B, stronger effect = lower value 1 | locus YNL128W, strain TEP1, stronger effect = lower value 1.02 and 0.958 | locus YNL175C, strain NOP13, stronger effect = lower value 0.934 | locus YNL197C, strain WHI3, stronger effect = lower value 0.946 | locus YNL209W, strain ssb2, stronger effect = lower value 0.99 | locus YNL224C, strain SQS1, stronger effect = lower value 0.94 | locus YNL233W, strain BNI4, stronger effect = lower value 1 | locus YNL248C, strain rpa49, stronger effect = lower value 0.99 | locus YNL250W, strain rad50, stronger effect = lower value 0.98 | locus YNL271C, strain bni1, stronger effect = lower value 0.993 | locus YNL298W, strain CLA4, stronger effect = lower value 1.01 | locus YNL307C, strain MCK1, stronger effect = lower value 0.991 | locus YNL322C, strain KRE1 (second series), stronger effect = lower value 0.973 | locus YNR049C, strain mso1, stronger effect = lower value 0.992 | locus YNR052C, strain pop2, stronger effect = lower value 0.979 | locus YOL006C, strain TOP1, stronger effect = lower value 0.986 | locus YOL012C, strain htz1 1.17 | locus YOL147C, strain pex11, stronger effect = lower value 0.993 | locus YOR001W, strain rrp6, stronger effect = lower value 0.997 | locus YOR061W, strain CKA2, stronger effect = lower value 1.03 | locus YOR069W, strain VPS5, stronger effect = lower value 1.02 | locus YOR070C, strain gyp1, stronger effect = lower value 0.988 | locus YOR080W, strain dia2, stronger effect = lower value 1.01 | locus YOR083W, strain WHI5 (second series), stronger effect = lower value 0.891 | locus YOR083W, strain WHI5, stronger effect = lower value 0.952 | locus YOR106W, strain vam3, stronger effect = lower value 0.955 | locus YOR136W, strain idh2, stronger effect = lower value 0.982 | locus YOR144C, strain elg1, stronger effect = lower value 0.988 | locus YOR184W, strain ser1, stronger effect = lower value 1 | locus YOR265W, strain rbl2, stronger effect = lower value 0.979 | locus YOR270C, strain vph1, stronger effect = lower value 0.964 | locus YOR290C, strain snf2, stronger effect = lower value 0.957 | locus YOR316C, strain cot1, stronger effect = lower value 1 | locus YPL051W, strain arl3, stronger effect = lower value 0.987 | locus YPL055C, strain LGE1, stronger effect = lower value 1.02 | locus YPL078C, strain atp4, stronger effect = lower value 0.935 | locus YPL106C, strain sse1, stronger effect = lower value 0.972 | locus YPL240C, strain hsp82, stronger effect = lower value 0.992 | locus YPL241C, strain CIN2, stronger effect = lower value 1.01 and 0.971 | locus YPR119W, strain clb2, stronger effect = lower value 0.989 | locus YPR141C, strain kar3, stronger effect = lower value 0.991 | locus YPR163C, strain tif3, stronger effect = lower value 0.991 | locus YPR167C, strain met16, stronger effect = lower value 0.995 | strain wtn01, stronger effect = lower value 0.992
